Rows were chosen to be rich in hits. Some 2.8% of all compounds tested hit in one or more screens of this group.
PvdQ acylase – P. aeruginosa PvdQ acylase inhibitors, primary screen, biochemical, fluorescence, plate reader and imaging, single point. PvdQ acylase [Pseudomonas aeruginosa LESB58]. purified PvdQ acylase. inhibition, % at 10 µM. 340,000 tested, 0.063% active. AID 488965, 2010; in the data active = inhibition above about 30%, passing the limit was not always enough
PglD inh – C. jejuni PglD acetyltransferase inhibitors, primary screen, biochemical, DTNB colorimetric, single point; UDP-N-acetylbacillosamine N-acetyltransferase PglD (Campylobacter jejuni); purified PglD enzyme, DTNB colorimetric CoA detection; inhibition, % at 12.5 µM; 360,000 tested, 0.098% active; in the data active = inhibition above about 16%, passing the limit was not always enough
CDK5 inh – inhibitors of human CDK5/p35 kinase, primary screen, biochemical, single concentration. Cyclin-dependent kinase 5 (Homo sapiens) + Cyclin-dependent kinase 5 activator 1 (Homo …. Recombinant CDK5/p35, ADP-Glo luminescence, 60 min. inhibition, % at 10 µM. 330,000 tested, 0.01% active. AID 488839, 2010;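 active = highest replicate inhibition of at least 50% and at least 75% of replicates reaching 50%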
FGF22 binding – binders of human FGF22 protein, primary screen, FGF22 synaptogenesis inhibitor project, biophysical, thermal shift, single point; 340,000 tested, 1.5% active; Fibroblast growth factor 22 (Homo sapiens), Q9HCT0; recombinant FGF22 thermal shift, SYPRO orange fluorescence; percent of sucrose octasulfate shift, DMSO zero; activity (Tm shift, normalised), % at 9.99 µM;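 active = mean Tm shift, scaled 0 neutral to 100 positive control, at about 1.3% or above, every replicate too, limit read from the data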
Target sequence (Q9HCT0 whole entry, looked up): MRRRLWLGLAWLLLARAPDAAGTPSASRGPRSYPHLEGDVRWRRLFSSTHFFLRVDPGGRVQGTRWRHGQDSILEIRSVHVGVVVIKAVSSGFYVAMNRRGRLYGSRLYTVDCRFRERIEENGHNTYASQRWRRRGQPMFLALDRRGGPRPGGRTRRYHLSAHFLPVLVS
dFosB act – activators of delta FosB homodimer, primary screen, biochemical, fluorescence polarization, TAMRA-CDK5 oligo, single point; Protein FosB (Mus musculus), P13346; purified delta FosB; percent of positive-control signal above neutral wells; activation, % at 25 µM; 340,000 tested, 0.99% active; AID 493131, 2011;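 active = mean activation above about 17%, with every replicate also reaching it, limit read from the data, passing the limit was not always enough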
SIRT5 inh – SIRT5 desuccinylase inhibitors, primary screen, biochemical, fluorescence imaging, single point, set 5; 330,000 tested, 1.1% active; AID 652115, 2013; NAD-dependent protein deacylase sirtuin-5, mitochondrial (Homo sapiens), Q9NXA8; inhibition, % at 15 µM; Purified SirT5, succinyl-peptide AMC, trypsin-coupled fluorescence; in the data active = inhibition above about 15%
Target sequence (Q9NXA8 whole entry, looked up): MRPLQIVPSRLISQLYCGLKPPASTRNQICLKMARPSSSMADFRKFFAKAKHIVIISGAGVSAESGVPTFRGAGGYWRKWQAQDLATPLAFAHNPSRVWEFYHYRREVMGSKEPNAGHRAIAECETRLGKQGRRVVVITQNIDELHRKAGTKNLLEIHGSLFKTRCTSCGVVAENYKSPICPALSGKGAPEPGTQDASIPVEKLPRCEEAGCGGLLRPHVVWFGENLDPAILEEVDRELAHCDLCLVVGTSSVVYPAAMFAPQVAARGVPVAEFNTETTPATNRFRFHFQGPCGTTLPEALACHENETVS
Each line names hits and unclear results; the compound was inactive in the other large screens.

CCNC(=O)C[C@H]1CC[C@@H]2[C@@H](COc3ccc(NC(=O)Nc4ccc(C)cc4)cc3C(=O)N2C)O1	none (no result: PvdQ acylase, CDK5 inh, dFosB act)
COc1cc(/C=C/C(=O)Nc2cccc(S(=O)(=O)N3CCOCC3)c2)ccc1OCC#N	FGF22 binding 4.1
CC(C)CC#Cc1ccc2c(c1)O[C@H](CN(C)Cc1ccc(C(=O)O)cc1)[C@@H](C)CN([C@H](C)CO)S2(=O)=O	SIRT5 inh 29 (no result: PvdQ acylase, CDK5 inh, dFosB act)
CC(C)=NNc1nc2c(c(=O)[nH]c(=O)n2C)n1CCc1ccccc1	SIRT5 inh 37 (no result: PglD inh)
CSc1nc(C(=O)N2CCc3c([nH]c4ccccc34)C2c2ccccn2)cs1 (configuration not stated)	none
Cc1ccc(OCC(=O)Nc2ccc(N3CCCC3)cc2)cc1C	none (no result: FGF22 binding, SIRT5 inh)
O=C(Nc1ccc(-c2ccccc2)cc1)[C@@H]1[C@@H](CO)[C@@H]2Cn3c(cccc3=O)[C@@H]2N1CC1CCCC1	SIRT5 inh 15 (no result: PvdQ acylase, PglD inh, CDK5 inh, dFosB act)
COc1ccc2c3c(n(C)c2c1)[C@H](CO)N(Cc1ccccc1F)CC31CCN(CC2CC2)CC1	none (no result: PvdQ acylase, PglD inh, CDK5 inh, dFosB act)
Cc1cccc(S(=O)(=O)N2CCCCN3[C@@H](CO)[C@H](c4ccc(-c5ccccc5)cc4)[C@@H]3C2)c1	SIRT5 inh 22.4 (no result: PvdQ acylase, CDK5 inh, dFosB act)
C[C@@H]1CN([C@H](C)CO)S(=O)(=O)c2ccc(/C=C/c3ccccc3)cc2O[C@@H]1CN(C)CC1CC1	none (no result: PvdQ acylase, CDK5 inh, dFosB act)
CCCc1nc2sc3c(c2c(=O)[nH]1)CCCC3	FGF22 binding 43 (no result: PglD inh)
CCOc1cc(/C=N/NC(=O)CN2CCOCC2)ccc1OCc1ccccc1	none (no result: FGF22 binding, SIRT5 inh)
C[C@@H]1CCCCO[C@H](CN(C)C(=O)Cc2ccccc2)[C@H](C)CN([C@@H](C)CO)C(=O)c2cc(NC(=O)C3CCCCC3)ccc2O1	none (no result: PvdQ acylase, CDK5 inh, dFosB act, SIRT5 inh)
CN1CCN(c2ccc(S(=O)(=O)N3CCCCC3)cc2NC(=O)/C=C/c2ccc(OC(F)F)cc2)CC1	none
O=C1OC(c2ccc(Cl)cc2)=C/C1=C/c1cccnc1	none
CN1/C(=C\C(=O)c2cccc(S(=O)(=O)N3CCCCC3)c2)C(C)(C)c2ccccc21	FGF22 binding 43
O=C(Cc1ccccc1)N1CC[C@@H]2[C@H](CO)Nc3ccc(C#Cc4cccc(F)c4)cc3[C@@H]21	none (no result: PvdQ acylase, CDK5 inh, FGF22 binding, dFosB act, SIRT5 inh)
CC(C)c1ccc(NC(=O)CN2CCN(c3ccccn3)CC2)cc1	none
COc1ccc(CCNC(=O)c2cccc(S(=O)(=O)N3CCc4ccccc4C3)c2)cc1	PvdQ acylase 43.9
CC1(C)CC(NC(=O)COc2ccc(Br)cc2Cl)CC(C)(C)N1	none
COC(=O)c1ccc2c(=O)n(CCCCCC(=O)NCc3ccc4c(c3)OCO4)c(=O)[nH]c2c1	none (no result: PglD inh, FGF22 binding, SIRT5 inh)
CS(=O)(=O)Nc1ccc2c(c1)[C@@H]1C[C@H](CC(=O)N3CCOCC3)O[C@H](CO)[C@@H]1O2	none (no result: PvdQ acylase, CDK5 inh, dFosB act)
CN(C)C(=O)C[C@@H]1C[C@@H]2c3cc(NS(=O)(=O)c4ccccc4)ccc3O[C@@H]2[C@@H](CO)O1	none (no result: PvdQ acylase, CDK5 inh, dFosB act, SIRT5 inh)
COC(c1ccccc1)c1nnc(CCC(=O)N(C)CCc2ccccc2)o1 (configuration not stated)	FGF22 binding 44 (no result: PglD inh)
CCCC(=O)N1CCC2(CC1)CN(Cc1nccs1)[C@@H](CO)c1[nH]c3cc(OC)ccc3c12	none (no result: PvdQ acylase, PglD inh, CDK5 inh, dFosB act)
C=CCNC(=O)CNS(=O)(=O)c1ccc(F)cc1	SIRT5 inh 18
S=C(NCc1ccco1)NC1CCCc2ccccc21 (configuration not stated)	none (no result: PglD inh)
CCc1ccc(NC(=O)CSc2nc3ccsc3c(=O)n2CCCCCC(=O)O)cc1	FGF22 binding 43 (no result: PglD inh)
Cc1ccc(-n2nc3c(=O)n(CC(=O)NCc4ccccn4)nc(C)c3c2C)cc1	none
Cc1ccc(SCCN)cc1C	FGF22 binding 43 (no result: PglD inh)
